Screen size: about 48,000 compounds; about 13,000 (27%) showed an effect of 50% or more. The list shows a part of the results.

The subject of the test is Wolbachia pipientis. Description: Anti-Wolbachia Cell-Based Screen. Format: functional. Also on record: scale not given: in the data most compounds retested in dose-response had high values. The note with it: 5 µM.
Regarding `COC(=O)CCC(=O)N1CCC2(CN(Cc3cccc(Cl)c3)C2)C1`, the “Percent Effect” value worked out at 11.86%.
The result for `CCS(=O)(=O)N1CCn2c(COCC3CCOCC3)cnc2C1C` (configuration not stated) reads -1.918%; that for `COC(=O)c1cccn1C1CCN(C(=O)c2cc(C)ccc2O)CC1`, -6.759%; that for `COCC1CCN(S(=O)(=O)N2C[C@@H](C)[C@@](C)(O)C2)CC1`, 1.126%.
Regarding `COc1ccc(S(=O)(=O)NCCn2cnc(C)cc2=O)cc1C`, the “Percent Effect” value amounted to 93.11%.
The result for `CSCc1noc(-c2nc3c([nH]2)CCCNC3=O)n1` reads 14.73%; that for `CN(C)C(=O)CO[C@@H]1CC[C@H]2[C@H]1OCCN2C(=O)C1CCOCC1`, 4.998%.
Consider `CCC(C)(O)CNC(=O)Nc1ccc(C)cc1Br` (configuration not stated), for which the “Percent Effect” value is reported as -22.84%.
Consider `Fc1cnc(N2CCC3(CC2)CN(Cc2ccccn2)CCO3)nc1.O=C(O)C(F)(F)F.O=C(O)C(F)(F)F`, for which the “Percent Effect” value is listed as 3.828%.
On to `CCC(C)Oc1cc(C(=O)Nc2nccs2)ccn1` (configuration not stated), for which the “Percent Effect” value is -12.97%.
On to `Clc1ccc(CN2CCC3(CC2)CC(c2cccnc2)=NO3)cc1`, for which the “Percent Effect” value was 114.5%.
The result for `CCOc1ccc(Cl)c(C(=O)N2CCN(c3cnccn3)CC2)n1` reads 0.9998%.
On to `CC(C)[C@@H]1CN(CCOc2ccccc2)C[C@H]1NS(=O)(=O)N(C)C`, for which the “Percent Effect” value was 3.365%.
As for `NC(=O)c1cc(C2CCCN(C(=O)CCc3ccccn3)C2)n[nH]1` (configuration not stated), the “Percent Effect” value stood at 94.78%.
`Cn1cnc(S(=O)(=O)NCCCN2CCCCCC2)c1Cl`: the “Percent Effect” value is reported as 0.4653%.
`Cc1ccccc1-c1cncc(C2CCN(Cc3ccccn3)CC2)n1`: the “Percent Effect” value is 93.34%.
For the compound `O=C(CCn1cncn1)NC1(c2cccc(Br)c2)CCC1`, the “Percent Effect” value is reported as 14.53%.
The value for `O=C(CCc1ccccn1)N1CCN(C(=O)CC2CCCCC2)CC1` was -0.7864%.
For `O=C(Cc1ccccn1)N1CCn2cc(Cn3cncn3)nc2C1`, the “Percent Effect” value is 22.42%.
Consider `CC(C)(C)CN1CCN2C(=O)N(C3CCCCC3)C[C@H]2C1`, for which the “Percent Effect” value is on record as -7.444%.
With `CCC(CC)C(=O)NCC1(NC(C)c2ccccc2)CCOCC1` (configuration not stated), the “Percent Effect” value was -13.17%.
In the case of `COCCN1C(=O)[C@]2(CC[C@@H]3CN(C(=O)NC(C)C)C[C@@H]32)N=C1C`, the “Percent Effect” value is 32.84%.
The result for `CC(C)CS(=O)(=O)N1C[C@H]2C[C@H](C(=O)N3CCCC3)[C@@H](C1)O2` reads 109.6%; that for `Cc1cnn(CC2CCCCN2C(=O)Cc2c(C)noc2Cl)c1` (configuration not stated), 116.9%.
`CN(C)C(=O)CN1C[C@@H]2CC[C@H](C1)N(Cc1ccccc1OCCO)C2`: the “Percent Effect” value was -40.78%.
`CC(C)n1nc2c(cc1=O)CN(Cc1nc(-c3ccco3)no1)CC2`: the “Percent Effect” value is on record as -11.95%.
As for `COCC(=O)N1CCC(Oc2cccc(C)c2)CC1`, the “Percent Effect” value was 14.96%.
`CCN1CC(C(=O)NCc2cccnc2-n2cccn2)CC1=O` (configuration not stated): the “Percent Effect” value is given as 124.7%.
For the compound `CC1(C)CNC(=O)c2nc(-c3nnc(-c4ccccc4)[nH]3)[nH]c2C1`, the “Percent Effect” value was 3.309%.
For the compound `Cc1ccnc(N2C[C@@H]3CC[C@H](C2)N(CC2CCC2)C3=O)n1`, the “Percent Effect” value is 15.62%.
Take `CN1C(=O)CCC12CCCN(C(=O)c1ccoc1)C2` (configuration not stated): the “Percent Effect” value came out at 1.769%.
Regarding `O=C(c1ccccn1)N1C[C@@H]2OCC(=O)N(CC3CCCCC3)[C@@H]2C1`, the “Percent Effect” value is 1.178%.
Consider `COCCCNC(=O)Nc1ccc(F)c(C(N)=O)c1`, for which the “Percent Effect” value turned out to be 133.6%.
Regarding `COc1ccc(CCC2CCCN(C(=O)c3cnc(N)nc3C)C2)cc1` (configuration not stated), the “Percent Effect” value is recorded as 107.8%.
The value for `CNC(=O)C1CN(C(=O)c2ccncc2)CCN(S(C)(=O)=O)C1` (configuration not stated) was 113%; that for `O=C1NC2(CCc3ccccc31)CCN(C(=O)c1cccnc1)C2` (configuration not stated) was 113.1%; that for `CCN(CC)C1CCN(C(=O)c2cc(-n3cccn3)ccc2Cl)CC1` was 93.46%.
As to `Cc1cc(C)n(CC(C)NC(=O)C(C)(C)c2ccccc2F)n1` (configuration not stated), the “Percent Effect” value came to 6.546%.
The result for `CCN(CC)C(CNC(=O)c1ccc(S(C)(=O)=O)cc1)c1ccco1` (configuration not stated) reads 12.65%; that for `Cc1ncc(-c2ccnc(SCCN)n2)c(-c2ccco2)n1`, 79.73%; that for `CN(C)c1cc2c(nn1)CCN(C(=O)C1CCc3ccccc31)C2` (configuration not stated), -4.6%.
As for `Cc1noc(C)c1CN1CCC2(CC1)C(c1cnn(C)c1)CC(=O)N2C.O=C(O)C(F)(F)F` (configuration not stated), the “Percent Effect” value was determined as 113.4%.
For `CCCNS(=O)(=O)c1ccc(C(=O)NC(CC)c2cnn(C)c2)cc1` (configuration not stated), the “Percent Effect” value is -2.749%.
With `CCC(CC)C(=O)N1CCN(C)c2ncccc2C1`, the “Percent Effect” value is -0.9461%.
With `O=S(=O)(c1cccnc1)N1C[C@@H]2COC[C@]2(COCC2CC2)C1`, the “Percent Effect” value is listed as 5.387%.
Take `COCc1nc(NC(C)c2c(C)n[nH]c2C)c2cnn(C)c2n1` (configuration not stated): the “Percent Effect” value is 8.424%.
The value for `CCN(Cc1ccc(C#N)cc1F)C(=O)C(C)(C)C` was 4.691%.
The value for `CC(Oc1ccc(C(=O)NCCNS(C)(=O)=O)cn1)c1ccccc1` (configuration not stated) was 12.3%; that for `c1cc(-c2noc(-c3cc(C4CC4)on3)n2)cc(N2CCCCC2)n1` was -2.255%.
As to `Cc1nn(C)c(N(C)C)c1CNCc1cnn(Cc2ccccc2)c1`, the “Percent Effect” value was 0.347%.
`Cc1cc(CN(C)C2CCN(c3cccc(-c4cscn4)c3)CC2)on1`: the “Percent Effect” value is -19.07%.
As for `CCc1ccc(CN(C)c2ccc(-c3nc(COC)no3)cn2)nc1`, the “Percent Effect” value is listed as -21.07%.
`COC1CCN(CCNC(=O)NCC(C)c2cccc(C)c2)CC1` (configuration not stated): the “Percent Effect” value is on record as 5.114%.
For `CC(C)(CNc1ccc(S(=O)(=O)C(F)F)cc1)N1CCOCC1`, the “Percent Effect” value is given as 2.444%.
Consider `CN(CC1CCOC1)S(=O)(=O)c1cccc(C(=O)N2CCCCCC2)c1` (configuration not stated), for which the “Percent Effect” value is listed as 127.8%.
The value for `CCOc1ccccc1-n1c(C2CC2)n[nH]c1=O` was 101.4%; that for `CC(C)=CCN1C[C@H]2CC[C@@H]1CN(C(=O)Cn1c(C)cc(C)nc1=O)C2` was -7.163%.
`CCc1cc(N2CCC(NCCc3ccccc3F)CC2)nc(C)n1`: the “Percent Effect” value was 82.1%.
Turning to `Cc1nnc(N2CCCC(CS(N)(=O)=O)C2)c(C#N)c1C` (configuration not stated), the “Percent Effect” value stood at -0.6364%.
Turning to `CC(=O)NCC(=O)N1CCOC2(CCCN(c3cccnc3)C2)C1.O=C(O)C(F)(F)F` (configuration not stated), the “Percent Effect” value is reported as -5.55%.
As to `O=C(Cn1cccn1)NCC1CCCN(Cc2ccccc2)C1` (configuration not stated), the “Percent Effect” value is reported as 8.029%.
As to `Cc1cc(C(=O)N2CCCCC2C)ccc1NCC(=O)N1CCOCC1` (configuration not stated), the “Percent Effect” value is -5.879%.
As to `CC(C)CN1CCC2(C=C(C(=O)N(C)C)c3ccccc32)CC1.O=C(O)C(F)(F)F`, the “Percent Effect” value is reported as 90.84%.
The result for `O=C(O)C(F)(F)F.O=C1CC[C@H]2[C@H](CCN2S(=O)(=O)C2CC2)N1CCN1CCCC1` reads 79.45%.
The value for `Cn1ccc(C(=O)NC2CCC23CCN(C(=O)c2ccncc2)CC3)c1.O=C(O)C(F)(F)F` (configuration not stated) was -9.033%; that for `CNC(=O)[C@H]1C[C@H]2OCC[C@H]2N(CC2CCOCC2)C1.O=C(O)C(F)(F)F` was -4.721%; that for `CNc1cncc(C2CCCN(S(C)(=O)=O)C2)n1` (configuration not stated) was -7.969%.
